Hits are enriched below; roughly 1.1% of the tested compounds scored in any of these assays.
BH1578 lux ind – induces V. cholerae light production without autoinducers | 350,000 compounds, 0.16% hits | V. cholerae BH1578 lux reporter, luminescence, 6 h | activation, % at 18.7 µM | AID 588436; in the data active means activation mostly above about 9.7%, no sharp cut-off
PrPC surface inh – reduces human prion protein on the cell surface; inhibition, % at 13.8 µM; P04156; 370,000 compounds, 0.43% hits; cell surface PrPC, TR-FRET read-out; AID 720596; in the data active means inhibition above about 24%
CCHF vOTU inh-1 – CCHFV vOTU protease inhibition. Pep-AMC fluorescence. inhibition, % at 11.5 µM. 370,000 compounds, 0.55% hits. AID 651958
Y pestis TopoI – Y. pestis Topo-I inhibition via cleavage products | Y. pestis Topo-I cleavage product accumulation, plate reader | activity, % at 10 µM | 360,000 compounds, 0.064% hits | AID 504884; in the data active means activity above about 50%, passing the limit was not always enough
CCHF vOTU inh-2 – CCHFV vOTU protease inhibition, confirmation; shares compounds with CCHF vOTU inh-1; inhibition, % at 11.5 µM; 1,900 compounds, 17% hits; Recombinant CCHFV vOTU, Pep-AMC fluorescence
Numbers stand for hits; n = inactive; x = not tested or not shown. Unless noted, no stated cut-off is given here; in the data, active means inhibition above about 30%; inactive means the rest.

SMILES | BH1578 lux ind | PrPC surface inh | CCHF vOTU inh-1 | Y pestis TopoI | CCHF vOTU inh-2
COc1ccc(C(=O)NC(=S)Nc2cccc3cc(O)ccc23)cc1OC | n | n | 31 | n | n
CCC(=O)NCCc1nc2cc(NC(=O)c3ccccc3Cl)ccc2n1C | n | n | n | n | x
Cc1ccc(-n2c3nc(=O)[nH]c(=O)c-3cc3cc([N+](=O)[O-])ccc32)cc1C | n | n | 31 | n | n
CCc1ccc(S(=O)(=O)Nc2ccc(O)c3ccccc23)cc1 | n | n | 62.0 | n | n
Cc1cc(C)cc(NC(=S)N2CCN(c3ccccn3)CC2)c1 | n | n | n | n | x
CCC(NC(=O)c1ccc2c(ccn2Cc2cccc(-c3ccc(C(=O)O)cc3)c2)c1)c1ccccc1 (stereo not drawn) | x | n | 32 | x | n
Cc1nc2c([nH]1)C1(CCN(Cc3ccccc3)CC1)C(C#N)=C(N)O2 | n | n | 40 | n | n
COc1ccc(C)cc1NC(=O)COC(=O)c1ccc([N+](=O)[O-])o1 | n | n | n | n | x
C=CC[C@@H](CC(=O)N(CCO)Cc1ccccc1)C(=O)NC[C@H](OC(=O)[C@@H](CC=C)CC(=O)OC(C)(C)C)c1ccccc1 | n | n | 37 | n | n
Cc1ccc(-n2ncc3c(=O)n(CC(=O)N4CCCCCC4)cnc32)cc1 | n | n | n | n | x
CCn1c(CNC(=O)c2ccc(OC)cc2)nnc1SC | n | n | n | n | x
O=c1[nH]c(CN2CCOCC2)nc2ccccc12 | n | n | n | n | x
C=CC[C@@H](CC(=O)N(CCO)Cc1ccccc1)C(=O)N[C@@H](COC(=O)[C@H](CC=C)CC(=O)OC(C)(C)C)Cc1c[nH]c2ccccc12 | n | n | 39 | n | n
O=S(=O)(Nc1ccc(NS(=O)(=O)c2ccccc2)c2ccccc12)c1ccccc1 | n | n | n | n | x
COC(=O)NC(=S)Nc1ccccc1NC(=S)NC(=O)OC | n | n | n | n | x
COc1cc(C(=O)Nc2ccc3c(c2)nc(C)n3C)cc(OC)c1OC | n | n | n | n | x
CN(Cc1ccccc1)c1cc2c(c3c1ccn3C)C1CCC2O1 (stereo not drawn) | x | n | n | x | x
O=C(Nc1ccccc1)C1Cc2c(-c3ccccc3Oc3ccccc3)ccnc2O1 (stereo not drawn) | n | n | n | n | x
COC(=O)C1=C(c2ccc(Cl)c(C(F)(F)F)c2)C[C@@H]2CC[C@H]1N2C(=O)N1CCC(O)(c2ccc(Cl)cc2)CC1 | n | n | n | n | x
Cc1ccc(S(=O)(=O)NCCCCCC(=O)Nc2ccccc2)cc1 | n | n | n | n | x
Cc1[nH]n(-c2ccccc2)c(=O)c1C(c1ccc(O)c([N+](=O)[O-])c1)c1c(C)[nH]n(-c2ccccc2)c1=O | n | n | 70 | n | n
Cc1ccsc1/C=N\Nc1cn[nH]c(=O)c1Cl | n | n | 30 | n | n
CC(=O)N1c2ccc(S(=O)(=O)N3CCCC(C(=O)Nc4ccc(C)cc4)C3)cc2CC1C (stereo not drawn) | n | n | n | n | x
NC(=O)c1sc2nc3c(c(-c4ccco4)c2c1N)CCC3 | n | n | 49.0 | n | n
CCCCc1c(-c2ccccc2F)ncn1CCc1ccccc1OC | x | n | 37 | x | n
SMILES | BH1578 lux ind | PrPC surface inh | CCHF vOTU inh-1 | Y pestis TopoI | CCHF vOTU inh-2
Cn1nc(-c2ccccn2)nc2c(=O)n(C)c(=O)nc1-2 | n | n | 102 | n | 104
COc1ccccc1/C=C1\SC(=S)N(CCC(=O)Nc2ccc(C(=O)O)c(O)c2)C1=O | n | n | 35 | n | n
COc1cc(C=c2c3ccccc3n3c2cc(-c2ccccc2)[n+]3C)cc(OC)c1OC | n | n | 85 | n | 69
CC(=O)c1cccc(NC(=O)/C(=C/c2ccco2)NC(=O)c2ccco2)c1 | n | n | 37 | n | n
O=C1CN(C(=S)Nc2ccccc2Cl)CCN1 | n | n | n | n | x
Cc1ccc2c(c1)c1c(n2CC(O)CN2CCCCCC2)CCCC1 (stereo not drawn) | n | n | 34.6 | n | n
CCCCCCCCCCOC(=O)Cn1c(COc2ccccc2)[n+](C)c2ccccc21 | n | n | 29.6 | n | n
Nc1c(C(=O)N/N=C/c2ccc(Cl)cc2)cnn1-c1ccccc1 | n | n | n | n | x
CCn1nc(NS(=O)(=O)c2ccccc2[N+](=O)[O-])c2cc3cccc(C)c3nc21 | n | n | 32.4 | n | n
Cc1cc(C)c(S(=O)(=O)Nc2nnc(C)s2)c(C)c1 | n | n | n | n | x
CCCCNc1ccc2nsnc2c1[N+](=O)[O-] | n | n | 57 | n | n
CN1C(=O)c2cccc(NC(=O)CCc3ccccc3)c2C1=O | n | n | n | n | x
CN(CC(=O)Nc1sccc1C#N)S(=O)(=O)c1ccc(F)cc1 | n | n | n | n | x
CC12CN3CC(C)(CN(C1)C3c1cccnc1)C2=O (stereo not drawn) | n | n | n | n | x
Cn1c(=O)c2c(-c3ccccc3)n(-c3ccc(N)cc3)cc2n(C)c1=O | x | n | 98 | x | 92
O=C(Cc1cccc(C(F)(F)F)c1)NCC(=O)Nc1cc(Cl)ccc1Cl | n | n | n | n | x
CN(C(=O)c1cccc(NC(=O)Cc2cccc(NC(=O)C3CCCN(C(=O)C4CCC4)C3)c2)c1)C1CC1 (stereo not drawn) | n | n | n | n | x
CC1CCCC(NC(=O)COC(=O)c2ccc([N+](=O)[O-])s2)C1C (stereo not drawn) | n | n | 66 | n | 61
CC(CC(=O)c1ccccc1)=NCCCN=C(C)CC(=O)c1ccccc1 | n | n | 35 | n | n
Cc1cc(C(=O)N/N=C/c2cc(Cl)cc([N+](=O)[O-])c2O)c2ccccc2n1 | n | n | n | n | x
COc1ccc(NC(=S)NC(=O)c2ccccc2)cn1 | n | n | n | n | x
Cc1c(Cl)cccc1NC(=S)NCc1ccccc1 | n | n | n | n | x
O=C(COC(=O)c1ccccn1)Nc1ncc(C(F)(F)F)cc1Cl | n | n | n | n | x
CCOc1cc(N2CCOCC2)c(OCC)cc1NC(C)C(=O)N1CCN(CC)CC1 (stereo not drawn) | n | n | 31 | n | n
O=C(C1CCN(S(=O)(=O)c2cccs2)CC1)N1CCCCC1 | n | n | n | n | x
Cc1ccc(NC(=S)NNC(=S)Nc2ccc(C)cc2C)cc1 | n | n | n | n | x
CC1Cc2ccccc2N1CC(=O)NC(=O)NC1CCCCC1 (stereo not drawn) | n | n | 31 | n | n
O=C1N[C@@H](Cc2ccccc2)COC(=O)[C@H](Cc2ccc(F)cc2)CC/C=C/C[C@H]1CC(=O)N(CCO)Cc1ccccc1 | n | n | n | n | x
COc1ccc(-n2[nH]c(C)cc2=O)cc1 | n | n | 33 | n | n
CCCc1cc(C(=O)Nc2ccn(Cc3ccc(C)cc3)n2)no1 | n | n | n | n | x

From PubChem BioAssay
